SMILES strings stand for the structures. Inconclusive results are not listed. Unmarked numbers belong to inactive results. Active and inactive are the calls of the source. Unless noted, calls follow the shape of the dose curve; as a rule, active = well fitted inhibition curve with a large enough effect; inconclusive = small, poorly fitted or top-dose-only effect; inactive = flat fitted curve, though single readings scatter.

T1 sequence (P78324 whole entry, looked up): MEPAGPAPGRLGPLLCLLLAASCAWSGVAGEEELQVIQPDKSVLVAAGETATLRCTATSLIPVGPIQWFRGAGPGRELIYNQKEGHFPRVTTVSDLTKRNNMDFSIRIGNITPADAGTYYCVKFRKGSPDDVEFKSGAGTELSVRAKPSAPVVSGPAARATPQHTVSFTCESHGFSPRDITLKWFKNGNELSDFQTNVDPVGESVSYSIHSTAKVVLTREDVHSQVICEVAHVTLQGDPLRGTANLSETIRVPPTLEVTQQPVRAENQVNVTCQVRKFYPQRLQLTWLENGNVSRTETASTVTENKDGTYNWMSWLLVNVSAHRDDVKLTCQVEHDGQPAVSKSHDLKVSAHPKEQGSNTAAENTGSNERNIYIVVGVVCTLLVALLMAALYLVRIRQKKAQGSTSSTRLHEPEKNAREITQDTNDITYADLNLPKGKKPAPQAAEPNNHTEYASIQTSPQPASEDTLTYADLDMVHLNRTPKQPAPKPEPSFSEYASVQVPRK
T1 sequence (Q08722 whole entry, looked up): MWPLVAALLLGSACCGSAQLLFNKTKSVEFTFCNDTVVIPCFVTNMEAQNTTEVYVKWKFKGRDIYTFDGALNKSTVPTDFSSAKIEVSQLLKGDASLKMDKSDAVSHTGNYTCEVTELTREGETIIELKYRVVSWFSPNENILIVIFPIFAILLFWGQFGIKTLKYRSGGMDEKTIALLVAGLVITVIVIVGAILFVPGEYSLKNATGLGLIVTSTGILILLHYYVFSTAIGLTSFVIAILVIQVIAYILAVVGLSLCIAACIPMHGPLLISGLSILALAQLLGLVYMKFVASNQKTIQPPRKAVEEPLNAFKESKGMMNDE

The first assay addresses T1, Tyrosine-protein phosphatase non-receptor type substrate 1 (Homo sapiens) + Leukocyte surface antigen CD47 (Homo sapiens) (UniProt P78324+Q08722). As to the kind of experiment: CD47-SIRPalpha protein protein interaction - LANCE assay qHTS validation (AID 1347057; active = well fitted curve in the direction sought with a large enough effect in the signal ratio, with a control signal flat, not every such curve was filed as active; the % refers to the signal ratio; also: 0% is about no effect). The following applies: Recombinant CD47-His / biotin-SIRPalpha, TR-FRET ratio; series mostly up to 38.3 µM; activity change, negative = inhibition: at the top concentration. Put shortly: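 First, His-tagged CD47 and Eu-labelled anti-His antibody met the compound for 30 min; next, site-specifically biotinylated SIRPalpha was added for 30 min; finally streptavidin-APC was added before reading the TR-FRET ratio.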
Regarding `COc1ccc(Cc2nccc3cc(OC)c(OC)cc23)cc1OC`, the “activity change, negative = inhibition” value is 1.89%.

Regarding `Clc1ccc(Cn2c(CN3CCCC3)nc3ccccc32)cc1`, the “activity change, negative = inhibition” value is 1.4%.

With `CC(=O)O[C@]1(C(C)=O)CC[C@H]2[C@@H]3C=C(Cl)C4=CC(=O)[C@@H]5C[C@@H]5[C@]4(C)[C@H]3CC[C@@]21C`, the “activity change, negative = inhibition” value was 1.19%.

For `C[N+](C)(C)CCCCCC[N+](C)(C)C`, the result was inactive.

In a further assay the target is T1, Tyrosine-protein phosphatase non-receptor type substrate 1 (Homo sapiens) + Leukocyte surface antigen CD47 (Homo sapiens). As to the kind of experiment: CD47-SIRPalpha protein protein interaction - HTRF assay qHTS validation (AID 1347058; active = well fitted curve in the direction sought with a large enough effect in the signal ratio, not every such curve was filed as active; the % refers to the signal ratio;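 also: recombinant soluble extracellular CD47 with His tag and biotinylated SIRPalpha domains; 0% is about no effect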). The following applies: TR-FRET HTRF CD47-His / biotin-SIRPalpha binding, ratio 665/615; series mostly up to 38.3 µM; activity change, negative = inhibition: at the top concentration. Put shortly:
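TR-FRET read (Ch1/Ch2 ratio) of soluble extracellular CD47 and Avi-biotinylated SIRPalpha domains in PBS pH 7.4 with 0.05% IGEPAL; 7-point compound titration. Sequential 30 min room-temperature steps; non-biotinylated SIRPalpha as control inhibitor.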
For orientation: Time-resolved FRET reads energy transfer from a long-lived donor to a nearby acceptor.
As for `COc1ccc(Cc2nccc3cc(OC)c(OC)cc23)cc1OC`, the “activity change, negative = inhibition” value was -2.32%.

In the case of `Clc1ccc(Cn2c(CN3CCCC3)nc3ccccc32)cc1`, the “activity change, negative = inhibition” value was 0.1%.

On to `CC(=O)O[C@]1(C(C)=O)CC[C@H]2[C@@H]3C=C(Cl)C4=CC(=O)[C@@H]5C[C@@H]5[C@]4(C)[C@H]3CC[C@@]21C`, for which the “activity change, negative = inhibition” value is -0.654%.

Regarding `C[N+](C)(C)CCCCCC[N+](C)(C)C`, the outcome was inactive.

A further assay has the same target. The experiment in a line: CD47-SIRPalpha protein protein interaction - Alpha assay qHTS validation (AID 1347059).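 Also: bead proximity luminescence from CD47 binding SIRPalpha after compound preincubation with SIRPalpha; % is scaled to controls: 0 for no effect and ±100 for the full control effect.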 The following applies: AlphaScreen CD47-His/biotin-SIRPalpha binding, LOPAC; series mostly up to 38.3 µM; activity change, negative = inhibition: at the top concentration. Put shortly:
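Binding is measured by AlphaScreen proximity: Ni-NTA acceptor beads capture His-CD47, streptavidin donor beads capture biotin-SIRPalpha. Each of three additions (SIRPalpha with compound, CD47, beads) incubates 30 min at room temperature protected from light.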
`COc1ccc(Cc2nccc3cc(OC)c(OC)cc23)cc1OC`: the “activity change, negative = inhibition” value was 0.27%.

As for `Clc1ccc(C(c2ccc(Cl)cc2)n2cc[n+](CC(OCc3ccc(Cl)cc3Cl)c3ccc(Cl)cc3Cl)c2)cc1` (stereo not drawn), the “activity change, negative = inhibition” value was -27.5%.

With `Clc1ccc(Cn2c(CN3CCCC3)nc3ccccc32)cc1`, the “activity change, negative = inhibition” value was -5.37%.

`CC(=O)O[C@]1(C(C)=O)CC[C@H]2[C@@H]3C=C(Cl)C4=CC(=O)[C@@H]5C[C@@H]5[C@]4(C)[C@H]3CC[C@@]21C`: the “activity change, negative = inhibition” value was -6.27%.

`C[N+](C)(C)CCCCCC[N+](C)(C)C`: the outcome was inactive.
